From PubChem BioAssay (NCATS) come the findings set out here.

Results filed as inconclusive are left out. The source made the active and inactive calls. Calls come from the whole dose curve; as a rule, active = well fitted inhibition curve with a large enough effect; inconclusive = small, poorly fitted or top-dose-only effect; inactive = no such curve, though single readings can be large or run the other way. *1 amine or outer side, *2 acyl side, *3 side chain or, on linkers, in order; H or OH if unused. Where a SMILES comes first, the peptide text is derived from it. [ ]: non-standard residue; d: D form. X7 = O=C([C@@H](CC(O)CCl)O[*:1])[*:2]; aIle = CC[C@@H](C)[C@H](N)C(=O)O; NMeV = CN[C@H](C(=O)O)C(C)C; NMeA = CN[C@@H](C)C(=O)O; βAla = NCCC(=O)O
Potency is the fitted concentration of half-maximal effect.

The test can be described thus: Primary fluorescence-based thiol-reactive (MSTI) qHTS assay for identification of artifact compounds. (AID 1845221).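 For activity change, negative = thiol reactive: thiol-reactive compounds lower the probe fluorescence signal.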 Note: nearly all actives have a fitted effect of over 65% in size. The conditions noted are these: MSTI thiol-reactivity probe, 1 h; series mostly up to 53.8 µM; activity change, negative = thiol reactive: at the top concentration. The text has this:
PI: Alexander Tropsha Ph.D.
UNC Eshelman School of Pharmacy
University of North Carolina, Chapel Hill, North Carolina
Hits from high-throughput screening (HTS) of chemical libraries are often false positives due to their interference with the assay detection technology. In response to this problem, we generated the largest publicly available library of chemical liabilities and developed a free webtool to predict HTS artifacts, both of which are described herein. More specifically, we generated, curated, and integrated HTS datasets for thiol reactivity, redox activity, and luciferase (firefly and nano) activity. Using these curated datasets, we developed and validated several Quantitative Structure-Interference Relationship (QSIR) models to predict nuisance behavior. […] These models were employed for virtual profiling of the National Center for Advancing Translational Science's (NCATS) in-house library, and 256 compounds for each assay were selected for the experimental validation of nuisance behavior. The BA for these external predictions ranged from 58 to 78% for compounds within the applicability domains of the models. […] The models developed in this study, along with aggregation models previously developed by our group (SCAM Detective) were implemented in "Liability Predictor," an online tool which may be used as part of chemical library design or for triaging HTS hits. Both the models and the curated datasets are publicly available at https://liability.mml.unc.edu/.
SEQUENCE No. (e.g., 1, 2, 3, etc.); […] (e.g., Cells, Incubation, Reagent, etc.); VALUE; DESCRIPTION.
1; Reagent; 4 uL; […].
2; Compounds and control; 16 nL; Kalypsis pin tool (Wako USA) equipped with a 1536-well pin head.
4; Detection; Fluorescence, ViewLux microplate reader, 525 nm excitation, 598 nm emission.
NOTES (numbers refer to Sequence numbers above)
1. Assays determining (E)-2-(4-mercaptostyryl)-1,3,3-trimethyl-3H-indol-1-ium (MSTI) reactivity were performed as previously described in the literature with modifications for the quick identification of compounds reacting with thiol. In brief, 4 uL of MSTI or positive control Acetyl-MSTI (final concentrations of 4 uM and 4 uM, respectively) in assay buffer (2% DMSO in 1X PBS pH 7.4) was dispensed into all wells of a 1536-well assay plate (solid-bottom black plate; Greiner Bio One, Monroe, NC).
2. A Wako Pin-tool (Wako Automation, Richmond, VA) was used to transfer 16 nL of compounds (consisting of 7-plates in qHTS format, final concentration range 18.3 nM to 114 uM) or control MLS001163887 (final concentration range 1.22 nM to 40 uM).
3. Plates were centrifuged (121xg, 15 seconds) and incubated for 1 hour at room temperature protected from light.
4. Samples were read for fluorescence (Ex/Em = 525(20)/598(25) nm) on a ViewLux CCD imager (PerkinElmer). Data were normalized to Acetyl-MSTI (0% activity) and MSTI (100% activity) and the resulting percent inhibition data were fitted to a 4-parameter Hill equation using NCATS in-house software.
In the case of `CN(C(=O)CN1C(=O)COc2cc(Cl)c(Cl)cc21)[C@@H](CN1CCCC1)c1ccc(-c2cccc(C(N)=O)c2)cc1`, the “activity change, negative = thiol reactive” value (shortened to “activity change”) is -11.1% (inactive). On to `Cc1c(N[C@@H](c2nnc(-c3ccc(C#N)cc3)o2)[C@H](C)O)ccc(C#N)c1Cl`, for which the “activity change” value is 279% (inactive). As for `CN1C(=O)N(c2ccc(C#N)c(C(F)(F)F)c2)C(=O)[C@@]1(CO)c1ccccc1`, the “activity change” value is 119% (inactive). Turning to `c1ccc(C2(c3ccccc3)OC[C@@H]([C@H]3CCCCN3)O2)cc1`, the “activity change” value is 23.3% (inactive). In the case of `CN1CCN(c2nc3ccccc3nc2Cl)CC1`, the “activity change” value was 7.62% (inactive). Still for that read-out and setting: then `C=CC/C=C\C/C=C\CCCCCCCc1cc(O)cc(O)c1`, with 11.5% (inactive); and `CN1C(=O)[C@@H](Cc2c[nH]c3ccccc23)N=C(c2ccccc2F)c2ccccc21`, with 13.4% (inactive); and `COC1(C[S@@](=O)c2ccccc2)CCN(CCc2c[nH]c3ccc(F)cc23)CC1`, with 42.7% (inactive). Consider `CCOc1ccc(Oc2ccc(OCc3cc(F)ccc3F)cc2)c(N)c1`, for which the Potency is 8.44 µM (active).

For the compound `CCC(C)/C=C(C)/C=C/C1=CC2=C(Cl)C(=O)C(C)(OC(C)=O)C(=O)C2=CO1` (stereo not given), the Potency was 1.31 µM (active). With `CO[C@H]1[C@H](O)[C@H](O[C@H]2CC[C@]3(C=O)C4CC[C@]5(C)[C@H](C6=CC(=O)OC6)CC[C@]5(O)C4CC[C@@H]3C2)O[C@@H](C)[C@@H]1O` (stereo not given in full), the “activity change” value was 2.88% [at 25.6 µM] (inactive). As for `C[C@H]1O[C@@H](O[C@H]2CC[C@]3(CO)C4CC[C@]5(C)[C@@H](C6=CC(=O)OC6)CC[C@]5(O)[C@@H]4CC[C@H]3C2)[C@H](O)[C@H](O)[C@@H]1O[C@@H]1O[C@H](CO)[C@@H](O)[C@H](O)[C@H]1O` (stereo not given in full), the Potency is 3.16 µM (active). For the compound `COc1ccc(CCNCc2ccc(OC)c3ccccc23)cc1`, the “activity change” value is 55.6% (inactive). Same read-out and setting: the value for `C[C@]12CC[C@H](OC3OC(CO)C(O)C(O)C3OC3OC(CO)C(O)C(O)C3O)C[C@@H]1CC[C@@H]1C2CC[C@]2(C)[C@@H](C3=CC(=O)OC3)CC[C@]12O` (stereo not given in full) was 84.2% [at 25.6 µM] (inactive); that for `CC[C@@H](C)[C@@H]1NC(=O)[C@@H]2CCCN2C(=O)[C@@H](CC(O)CCl)OC(=O)CCNC(=O)[C@H](C)N(C)C(=O)[C@H](C(C)C)N(C)C1=O` (stereo not given in full) (cyclo([NMeA][βAla][X7]P[aIle][NMeV])) was 0.588% [at 25.6 µM] (inactive). Consider `CC[C@@H](C)[C@H]1C(=O)O[C@H](C(C)C)C(=O)N(C)[C@@H]([C@@H](C)CC)C(=O)O[C@H](C(C)C)C(=O)N(C)[C@@H]([C@H](C)CC)C(=O)O[C@H](C(C)C)C(=O)N1C`, for which the “activity change” value was -10.6% [at 25.6 µM] (inactive). Consider `COC1C(O)C(C)OC(OC2C(CO)O[C@@H](O[C@@H]3CC4CCC5C(CC[C@]6(C)[C@@H](C7=CC(=O)OC7)CC[C@]56O)[C@@]4(C)[C@H](OC(C)=O)C3)C(O)C2O)C1O` (stereo not given in full), for which the “activity change” value is -5.03% [at 25.6 µM] (inactive).

Consider `C=CCN1CC[C@]23c4c5ccc(O)c4O[C@H]2[C@@H](O)CC[C@@]3(O)[C@H]1C5`, for which the “activity change” value was 4.61% (inactive). Regarding `CN1Cc2c(ccc3c2OCO3)[C@@H]2[C@H]1c1cc3c(cc1C[C@@H]2O)OCO3`, the “activity change” value is 18.9% (inactive).

On to `Cc1[nH]c2ccc(Cl)cc2c1CCN(C)C`, for which the “activity change” value was -11.2% (inactive). The same measure, in the same setting: the value for `N#Cc1ccc([C@H]2CCCC[C@H]2O)cc1C(F)(F)F` was 10.2% (inactive); that for `C[C@]12CC[C@H](O[C@@H]3O[C@H](CO)[C@@H](O)[C@H](O)[C@H]3O)CC1CC[C@@H]1C2CC[C@]2(C)[C@@H](C3=CC(=O)OC3)CC[C@]12O` (stereo not given in full) was 58.3% [at 25.6 µM] (inactive); that for `CC1=CC2/C=C(\C)CCC(O)C(O)/C=C/C(=O)C23C(=O)NC(CC(C)C)C3C1C` (stereo not given) was 44.8% [at 25.6 µM] (inactive). In the case of `COC1CC(O[C@H]2CC[C@]3(C)C4CC[C@]5(C)[C@@H](C6=CC(=O)OC6)[C@@H](OC(C)=O)C[C@]5(O)C4CC[C@@H]3C2)OC(C)C1O[C@@H]1O[C@H](CO)[C@@H](O)[C@H](O)[C@H]1O` (stereo not given in full), the Potency was 6.3 µM (active).

As for `Nc1ncnc2c1ncn2[C@@H]1O[C@@H]2COP(O)(=S)O[C@H]2[C@H]1O` (stereo not given in full), the activity change, negative = thiol reactive was -11.9% [at 11.5 µM] (inactive).

As for `CCCCN1[C@@H]2CC[C@H]1CC(OC(c1ccc(F)cc1)c1ccc(F)cc1)C2` (stereo not given in full), the “activity change” value is -11.5% (inactive). With `C[C@]12CC[C@@H](O)C[C@@H]1CC[C@@H]1[C@@H]2CC[C@]2(C)C(=O)[C@@H](Br)C[C@@H]12`, the “activity change” value was 23% (inactive). `CC(=O)OC[C@]12C[C@H](OC(=O)CC(C)C)C(C)=C[C@H]1O[C@@H]1[C@H](O)[C@@H](O)[C@@]2(C)[C@]12CO2`: the “activity change” value is 11.4% [at 25.6 µM] (inactive). Regarding `C=CC(C)(C)c1[nH]c2c(CC=C(C)C)cc(CC=C(C)C)cc2c1C[C@@H]1NC(=O)[C@H](C)NC1=O`, the “activity change” value is 0.604% (inactive).

As to `CN1CCc2cc3c(cc2[C@H]1[C@@H]1OC(=O)c2c1ccc1c2OCO1)OCO3`, the “activity change” value was 67.1% (inactive). As to `C[C@@H]1CN(Cc2ccc(F)cc2)CCN1C(=O)COc1ccc(Cl)cc1NC(N)=O`, the “activity change” value is 114% (inactive). Still for that read-out and setting: then `Cc1ccccc1C1=CCN(C)CC1`, with -0.495% (inactive); and `COC1CC(O[C@H]2CC[C@]3(C=O)C4CC[C@]5(C)[C@@H](C6=CC(=O)OC6)CC[C@]5(O)[C@@H]4CC[C@@H]3C2)OC(C)C1O[C@@H]1O[C@H](CO)[C@@H](O[C@@H]2O[C@H](CO)[C@@H](O)[C@H](O)[C@H]2O)[C@H](O)[C@H]1O` (stereo not given in full), with -23.5% [at 11.5 µM] (inactive); and `C=C(CO)C(=O)O[C@H]1CC(=C)[C@@H]2C[C@H](O)C(=C)[C@@H]2[C@H]2OC(=O)C(=C)[C@@H]21`, with 54.9% (inactive). As for `CC1=C[C@H]2O[C@@H]3C[C@H]4OC(=O)/C=C/C=C/C(=O)OCC/C(C)=C/C(=O)OC[C@@]2(CC1)[C@]4(C)[C@]31CO1`, the “activity change” value was 32.1% [at 25.6 µM] (inactive).

Consider `C=C(C)[C@@]12O[C@@H]1[C@@]1(C)C(=C[C@H]2O)CC[C@@H](O)[C@@H]1C`, for which the “activity change” value was -12.9% (inactive).

For the compound `CC(C)OC(=O)c1ccnc2cc(C(OCCN3CCCCC3)c3ccccc3Cl)sc12` (stereo not given), the “activity change” value was -16.7% (inactive).

`N#Cc1ccc(N2CCN(C(=O)COc3ccc4[nH]cc(CCN)c4c3)CC2)cc1`: the “activity change” value was -7.64% (inactive). Turning to `CCCCCn1cc(C(=O)C2C(C)(C)C2(C)C)c2ccccc21`, the “activity change” value is 1.68% (inactive).

`COc1ccc(C23CCC(=O)C=C2N(C)CC3)cc1OC` (stereo not given): the “activity change” value was 8.27% (inactive).
